DT40 TDP1 no CPT = qHTS for Inhibitors of human tyrosyl-DNA phosphodiesterase 1 (TDP1): qHTS in cells in absence of CPT. DT40 Tdp1-/- hTDP1 cells, no CPT, ATP luminescence, 48 h. Potency, µM (top dose mostly 46.2 µM), most hits filed as inhibitors. 420,000 tested, 15% active; also: nearly all actives have a fitted effect of over 55% in size
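Growth of hTDP1-complemented DT40 Tdp1-knockout cells is measured by ATP luminescence after at least 48 hr compound exposure at 37 °C, with DMSO substituting for the 20 nM CPT used in the parallel screen.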
CtBP-E1A inh = CtBP/E1A binding inhibition; activity change, % (test concentration not listed); AlphaScreen GST-E1A/His-CtBP binding, 1536-well; stronger effect = lower value; AID 651724; 340,000 tested, 0.49% active; in the data active = activity change below about -65%; inconclusive = mostly about -30% to -63%
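GST-E1A and His-tagged CtBP (125 nM each as 5X stock) were preincubated with pin-transferred compound for 2 h at 37 °C in the dark, then glutathione donor and nickel acceptor beads were added for 1 h before AlphaScreen reading.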
TDP1 cell CPT = growth inhibition of DT40 Tdp1-/-;hTDP1 cells with camptothecin (screen for TDP1 inhibitors). 420,000 tested, 12% active. Potency, µM (highest dose often 46.2 µM), hits mostly inhibitors. chicken DT40 Tdp1-/-;hTDP1 cells + 20 nM CPT, ATP luminescence, 48 h; also: nearly all actives have a fitted effect of over 55% in size
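Chicken DT40 Tdp1-/- cells stably complemented with human TDP1 were seeded at 400 cells/well in medium containing 20 nM camptothecin, exposed to pin-transferred compounds, and grown at 37 °C for at least 48 hr. Viability was read as ATP luminescence.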
IL-1B inflam inh = blocks inflammasome-driven IL-1 beta release | THP-1 LPS/ATP IL-1B secretion, AlphaLISA, 16 h; stronger effect = lower value | activity change, % at 57.5 µM | 360,000 tested, 4.7% active; in the data active = activity change below about -50%; inconclusive = mostly about -30% to -49%
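Secreted IL-1B measured by AlphaLISA bead assay after 16 h compound exposure of THP-1 cells; compounds (final up to 57.5 uM) added 1 h before LPS (250 ng/mL) and ATP (1.25 mM) stimulation; lower signal means less secretion.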
TDP1 block = blocks human tyrosyl-DNA phosphodiesterase 1; Q9NUW8; recombinant TDP1, AlphaScreen DNA substrate cleavage; Potency, µM (highest dose often 130 µM), most hits filed as inhibitors; 350,000 tested, 0.28% active; also: nearly all actives have a fitted effect of over 40% in size
Target sequence (Q9NUW8 whole entry, looked up): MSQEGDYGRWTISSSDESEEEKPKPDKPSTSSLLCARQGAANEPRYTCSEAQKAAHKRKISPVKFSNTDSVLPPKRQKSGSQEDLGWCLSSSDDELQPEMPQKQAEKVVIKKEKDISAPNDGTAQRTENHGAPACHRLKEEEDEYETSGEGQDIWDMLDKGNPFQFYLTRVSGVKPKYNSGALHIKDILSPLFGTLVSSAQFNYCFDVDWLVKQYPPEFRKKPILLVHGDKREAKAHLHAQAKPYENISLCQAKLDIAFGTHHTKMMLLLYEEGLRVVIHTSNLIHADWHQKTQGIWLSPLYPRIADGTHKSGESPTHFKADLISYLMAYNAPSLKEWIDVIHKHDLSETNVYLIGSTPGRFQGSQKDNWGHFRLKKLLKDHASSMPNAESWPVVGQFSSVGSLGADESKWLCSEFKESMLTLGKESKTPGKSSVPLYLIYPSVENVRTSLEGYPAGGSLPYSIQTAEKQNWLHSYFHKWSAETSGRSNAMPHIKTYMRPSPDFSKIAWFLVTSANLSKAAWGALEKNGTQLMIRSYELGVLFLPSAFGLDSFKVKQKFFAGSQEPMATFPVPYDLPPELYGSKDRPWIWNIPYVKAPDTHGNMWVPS
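Enzyme-compound mixtures sat 15 min at room temperature, followed by a 5 min reaction with 15 nM final substrate and 10 min with AlphaScreen beads. Recombinant human Tdp1 was used at 1 nM final.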
Six1-Eya2 inh = inhibitors of human Six1/Eya2 interaction; AlphaScreen GST-Six1/His-Eya2 binding, biochemical; stronger effect = lower value; 360,000 tested, 0.56% active; activity change, % (concentration not given with the values); Q15475+O00167; in the data active = activity change below about -65%; inconclusive = mostly about -30% to -63%
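AlphaScreen luminescence read after one hour at 37 °C in darkness. Pin-transferred compounds met GST-Six1 and His-Eya2 protein (5X stock 250 nM/500 nM) plus glutathione donor and Ni-chelate acceptor beads (5X, 50 ug/mL).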
Large screens that a line does not name were inactive. Compounds with a hit are over-represented: about 18% of the library has one in this group of screens. Unless noted, calls follow the shape of the dose curve; as a rule, active = well fitted curve in the direction sought with a large enough effect; inconclusive = small, poorly fitted or top-dose-only effect, or another doubt; inactive = no such curve, though single readings can be large; an effect the other way counts as inactive or inconclusive.

S=c1[nH]nc(COc2ccccc2)n1/N=C/c1ccc(Br)s1	none
N#CCC(=O)Nc1ccc(C(=O)OCC(=O)C23CC4CC(CC(C4)C2)C3)cc1	DT40 TDP1 no CPT inconclusive
CCOC(=O)C(Cc1ccc(O)cc1)Nc1nc2ccccc2o1 (configuration not stated)	IL-1B inflam inh -54 (no result: TDP1 block)
COc1ccc(Cl)cc1NC(=O)c1cn(C2CCCC2)c(=O)c2c1c1ccccc1n2C	DT40 TDP1 no CPT inconclusive, TDP1 cell CPT inconclusive (no result: CtBP-E1A inh, IL-1B inflam inh, Six1-Eya2 inh)
CCCCCCC(=O)Nc1nc(C)c(-c2csc(Nc3cc(OC)ccc3OC)n2)s1	DT40 TDP1 no CPT 18.4µM, TDP1 cell CPT inconclusive
CCC(CC)C(=O)Nc1cccc(C(=O)Nc2nccs2)c1	DT40 TDP1 no CPT 23.1µM, TDP1 cell CPT inconclusive
COc1ccc(-c2ccc3c(c2)c(C#Cc2ccsc2)c(-c2cc(OC)cc(OC)c2)n3C)cc1	DT40 TDP1 no CPT inconclusive
N=c1n(Cc2ccccc2)c2ccccc2n1CC(O)COc1ccccc1 (configuration not stated)	DT40 TDP1 no CPT 6.5µM, TDP1 cell CPT 7.3µM, IL-1B inflam inh -88
O=C(Nc1nnc2n1CCS2)c1ccc(Br)o1	CtBP-E1A inh inconclusive, Six1-Eya2 inh inconclusive
CCOc1ccccc1N1CCN(C(=O)Cc2ccc(S(=O)(=O)N3CCOCC3)s2)CC1	DT40 TDP1 no CPT 20.6µM, TDP1 cell CPT inconclusive
O=C(COc1ccc2oc3c(c2c1)CCCC3)Nc1ccc(Br)cc1	DT40 TDP1 no CPT inconclusive, TDP1 cell CPT 14.6µM (no result: CtBP-E1A inh, IL-1B inflam inh, TDP1 block, Six1-Eya2 inh)
CC(C)CCNC(=O)c1ccc(Cn2c(SCC(=O)NC(C)C)nc3ccccc3c2=O)cc1	DT40 TDP1 no CPT inconclusive, TDP1 cell CPT inconclusive (no result: CtBP-E1A inh, IL-1B inflam inh, Six1-Eya2 inh)
CCOC(=O)c1c(C)oc2c1c(C(c1ccncc1)N1CCOCC1)c(O)c1ccccc12 (configuration not stated)	DT40 TDP1 no CPT inconclusive, TDP1 cell CPT 20.6µM
O=C(Nc1ccc2c(c1)OCCO2)c1c(Cl)cccc1Cl	DT40 TDP1 no CPT inconclusive (no result: TDP1 block)
COc1ccc(Cc2c(C)nn(-c3nc(C)c(C(=O)Nc4cccc(C(C)=O)c4)s3)c2C)cc1	DT40 TDP1 no CPT 12µM, TDP1 cell CPT 9.2µM (no result: CtBP-E1A inh, IL-1B inflam inh, Six1-Eya2 inh)
CCOC(=O)C1CCCN(c2nc3ccccc3nc2C(C#N)C(=O)OC(C)C)C1 (configuration not stated)	DT40 TDP1 no CPT inconclusive, TDP1 cell CPT inconclusive
COc1ccc(C2/C(=C(/O)c3ccccc3)C(=O)C(=O)N2c2ccccn2)cc1 (configuration not stated)	none (no result: TDP1 block)
CN(C)C(=O)/C(=C\c1cccc(Oc2ccccc2)c1)NC(=O)c1ccccc1	DT40 TDP1 no CPT inconclusive, TDP1 cell CPT 16.4µM
O=C(NCCCOc1cccc(CN2CCCCC2)c1)c1ccc(Cl)c(Cl)c1	DT40 TDP1 no CPT 13µM, TDP1 cell CPT 18.4µM, IL-1B inflam inh inconclusive
COc1ccc(-c2sc3ccccc3c2C#CCCO)cc1	DT40 TDP1 no CPT inconclusive, TDP1 cell CPT 26µM (no result: TDP1 block)
CCCCN1Cc2cc(C(=O)c3cc(F)ccc3O)cnc2NC1=O	DT40 TDP1 no CPT inconclusive, TDP1 cell CPT inconclusive, IL-1B inflam inh -57
O=C1CC(N2CCSCC2)C(=O)N1c1cccc(Br)c1 (configuration not stated)	none
Cc1nc2ccccn2c1C(=O)NNC(=S)Nc1ccc(Cl)cc1	DT40 TDP1 no CPT 18.4µM, TDP1 cell CPT inconclusive
CCN(CC)C(=O)CSc1nc2c(sc(=S)n2-c2ccccc2)c(=O)n1Cc1ccco1	DT40 TDP1 no CPT inconclusive, TDP1 cell CPT 23.1µM, IL-1B inflam inh -64.3
Cc1ccccc1NC(=O)CSc1nc2c(oc3ccccc32)c(=O)n1-c1ccccc1F	DT40 TDP1 no CPT 23µM, TDP1 cell CPT inconclusive (no result: CtBP-E1A inh, IL-1B inflam inh, Six1-Eya2 inh)
CN(C)CCCn1c2c3ccccc3ccc2c2oc(=O)c3ccccc3c21	DT40 TDP1 no CPT 4.6µM, TDP1 cell CPT 2.6µM, IL-1B inflam inh -100 (no result: TDP1 block)
Cc1ccc(C)c(N2CCN(C(c3ccccc3)c3nnc(-c4ccccc4F)o3)CC2)c1 (configuration not stated)	DT40 TDP1 no CPT 23µM, TDP1 cell CPT inconclusive (no result: CtBP-E1A inh, IL-1B inflam inh, Six1-Eya2 inh)
Cn1nc(-c2ccc(C(=O)NCC3CCCO3)cc2)c2ccccc2c1=O (configuration not stated)	DT40 TDP1 no CPT inconclusive, TDP1 cell CPT inconclusive
CCOc1cc2[nH]c(=S)n(Cc3ccc(C(=O)NCCCN4CCOCC4)cc3)c(=O)c2cc1OCC	DT40 TDP1 no CPT 18µM, TDP1 cell CPT inconclusive
